Assay results as given in PubChem BioAssay.
Activity calls are given as the source filed them.

Tests used:
[1] = anti-His antibody binders, primary screen, artefact control for SMM control protein annotation, biochemical, small-molecule microarray, 635 nm fluorescence (AID 1128); conditions: anti-His Alexa647 antibody binding, higher = more signal;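 note: score merges feature fluorescence with signal-to-noise for each printed compound spot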
[2] = system: Human papillomavirus type 1a E7 protein (residues 1-88); test: HPV1a E7 small-molecule binders, primary screen, biochemical, small-molecule microarray, residues 1-88, 635 nm (AID 1129); conditions: small-molecule microarray binding, fluorescence 635 nm; higher = more signal
[3] = target: Focal adhesion kinase 1 (Homo sapiens) (UniProt Q05397); test: small-molecule microarray binders of FAK, primary screen, biochemical, 635/667 nm fluorescence, BSA, DTT (AID 1130); conditions: PTK2 binding, 635 nm fluorescence, higher = more signal;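 note: composite of spot emission at 667 nm and signal to noise over triplicate slides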
[4] = system: Fibrinogen (Alexa647-labelled); test: fibrinogen binders on compound microarrays, profiling panel, artefact control for SMM control-protein annotation, biochemical, small-molecule microarray, 635/667 nm fluorescence (AID 1131); conditions: fibrinogen-A647 binding fluorescence, higher = more signal;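 note: z-score merges 667 nm fluorescence with per-spot signal-to-noise over triplicate slides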
[5] = target: Follistatin (Homo sapiens) (UniProt P19883); test: follistatin binders on small-molecule microarrays, primary screen, biochemical, small-molecule microarray, 635/667 nm fluorescence (AID 1132); conditions: FST binding, 635 nm fluorescence, higher = more signal
[6] = target: Fibroblast growth factor 2 (Homo sapiens) (UniProt P09038); test: FGF2 binders on small-molecule microarrays, primary screen, biochemical, small-molecule microarray, 635/667 nm fluorescence (AID 1133); conditions: small-molecule microarray binding, FGF2, fluorescence 635/667; higher = more signal
[7] = mitochondrial membrane potential change in A549 cells, profiling panel, cell-based, JC-1 fluorescence, basal, 24 h, 100 nL (AID 1138); conditions: higher = more signal;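 note: A549 lung adenocarcinoma cells under basal conditions with no added stimulus; test concentration not given here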
Lefty1 = Lefty1 binders on small-molecule microarrays, primary screen, biochemical, small-molecule microarray, 635/667 nm fluorescence (AID 1139); conditions: small-molecule microarray binding, fluorescence 635/667; higher = more signal
[8] = system: wheat germ agglutinin (Triticum aestivum), Alexa647-labelled; test: wheat germ agglutinin binders on compound microarrays, profiling panel, artefact control for SMM control-protein annotation, biochemical, small-molecule microarray, 635/667 nm fluorescence (AID 1140); conditions: WGA-A647 binding, 635 nm fluorescence, higher = more signal;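 note: score merges 667 nm feature emission with signal to noise over triplicate slides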
[9] = target: Luciferin 4-monooxygenase (Photinus pyralis) (UniProt P08659); test: firefly luciferase enzyme inhibitors, primary screen, biochemical, luminescence, purified enzyme, 2006 set (AID 1141); conditions: SteadyGlo luminescence, 30 min, higher = more signal, called active from +8 up or from −8 down;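 note: cell-free assay with purified firefly luciferase at 100 ng per well in PBS; test concentration not given here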
Luciferin 4-monooxygenase (Photinus pyralis), sequence (P08659 whole entry, looked up): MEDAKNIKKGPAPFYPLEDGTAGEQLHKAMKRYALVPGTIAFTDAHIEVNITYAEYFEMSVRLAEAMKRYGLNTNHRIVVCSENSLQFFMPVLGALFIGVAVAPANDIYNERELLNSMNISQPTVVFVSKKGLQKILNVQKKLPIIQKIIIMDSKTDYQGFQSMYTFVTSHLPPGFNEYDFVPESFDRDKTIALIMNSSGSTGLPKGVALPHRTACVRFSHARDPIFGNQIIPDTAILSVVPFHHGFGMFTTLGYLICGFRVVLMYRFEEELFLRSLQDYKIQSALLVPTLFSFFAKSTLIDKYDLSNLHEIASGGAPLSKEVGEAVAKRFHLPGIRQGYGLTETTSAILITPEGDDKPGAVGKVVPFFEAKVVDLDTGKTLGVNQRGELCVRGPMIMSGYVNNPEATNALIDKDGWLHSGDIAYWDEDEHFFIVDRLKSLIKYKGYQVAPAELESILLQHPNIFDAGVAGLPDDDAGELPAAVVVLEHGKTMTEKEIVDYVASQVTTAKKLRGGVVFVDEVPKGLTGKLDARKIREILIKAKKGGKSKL

Follistatin (Homo sapiens), sequence (P19883 whole entry, looked up): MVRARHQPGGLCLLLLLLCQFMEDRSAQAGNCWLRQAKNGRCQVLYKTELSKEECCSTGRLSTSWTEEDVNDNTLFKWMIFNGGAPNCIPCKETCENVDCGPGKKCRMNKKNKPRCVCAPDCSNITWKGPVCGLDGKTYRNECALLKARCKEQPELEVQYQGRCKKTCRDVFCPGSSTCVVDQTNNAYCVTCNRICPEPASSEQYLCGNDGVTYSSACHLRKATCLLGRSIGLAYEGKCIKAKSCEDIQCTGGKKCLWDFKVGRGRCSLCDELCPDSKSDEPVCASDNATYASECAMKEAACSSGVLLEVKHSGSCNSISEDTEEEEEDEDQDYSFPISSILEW
Fibroblast growth factor 2 (Homo sapiens), sequence (P09038 whole entry, looked up): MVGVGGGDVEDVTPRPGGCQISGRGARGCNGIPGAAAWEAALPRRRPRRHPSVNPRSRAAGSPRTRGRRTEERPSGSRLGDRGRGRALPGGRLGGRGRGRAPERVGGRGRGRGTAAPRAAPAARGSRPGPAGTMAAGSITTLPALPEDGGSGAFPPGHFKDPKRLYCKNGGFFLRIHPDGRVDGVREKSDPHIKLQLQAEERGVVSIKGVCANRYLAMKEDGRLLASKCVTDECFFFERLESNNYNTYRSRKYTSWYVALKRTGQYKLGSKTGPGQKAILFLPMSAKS
Focal adhesion kinase 1 (Homo sapiens), sequence (Q05397 whole entry, looked up): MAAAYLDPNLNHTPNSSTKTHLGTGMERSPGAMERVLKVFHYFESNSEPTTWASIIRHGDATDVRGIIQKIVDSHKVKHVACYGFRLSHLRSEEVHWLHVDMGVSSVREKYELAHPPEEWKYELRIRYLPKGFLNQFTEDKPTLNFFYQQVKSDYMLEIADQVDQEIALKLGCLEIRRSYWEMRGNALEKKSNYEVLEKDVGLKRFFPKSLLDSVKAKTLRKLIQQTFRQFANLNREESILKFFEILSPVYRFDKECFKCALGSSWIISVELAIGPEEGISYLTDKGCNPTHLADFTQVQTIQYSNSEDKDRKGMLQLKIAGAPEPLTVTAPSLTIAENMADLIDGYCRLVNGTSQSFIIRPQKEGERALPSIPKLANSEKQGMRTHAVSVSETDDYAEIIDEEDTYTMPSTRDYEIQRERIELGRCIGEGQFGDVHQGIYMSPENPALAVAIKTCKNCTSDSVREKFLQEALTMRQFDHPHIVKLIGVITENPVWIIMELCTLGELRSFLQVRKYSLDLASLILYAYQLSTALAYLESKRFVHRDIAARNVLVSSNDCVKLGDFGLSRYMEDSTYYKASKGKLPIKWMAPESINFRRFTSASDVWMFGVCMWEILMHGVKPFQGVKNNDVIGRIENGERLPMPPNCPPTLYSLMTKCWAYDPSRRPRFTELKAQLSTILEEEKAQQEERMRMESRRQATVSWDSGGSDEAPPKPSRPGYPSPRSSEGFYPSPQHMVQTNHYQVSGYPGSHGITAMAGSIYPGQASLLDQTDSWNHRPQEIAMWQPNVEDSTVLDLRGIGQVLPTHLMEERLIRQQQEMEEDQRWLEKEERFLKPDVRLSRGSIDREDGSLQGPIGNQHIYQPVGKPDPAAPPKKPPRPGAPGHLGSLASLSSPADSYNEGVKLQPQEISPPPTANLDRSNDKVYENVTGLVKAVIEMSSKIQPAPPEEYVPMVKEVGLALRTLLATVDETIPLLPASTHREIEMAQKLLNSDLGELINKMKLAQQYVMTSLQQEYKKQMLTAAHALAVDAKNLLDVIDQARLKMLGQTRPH

Structure (SMILES) | composite z-score [1] | composite z-score [2] | composite z-score [3] | composite z-score [4] | composite z-score [5] | composite z-score [6] | z-score [7] | composite z-score (Lefty1) | composite z-score [8] | z-score [9]
COc1ccc([Si](C)(C)[C@@H]2[C@@H](CC(=O)N3Cc4ccccc4C[C@H]3CO)O[C@]3(C(=O)N(Cc4ccc(N5CCC5=O)cc4)c4ccccc43)[C@H]2C)cc1 | 0.365 | 1.05 | 0.315 | 0.358 | 0.825 | 1.57 | 0.199 | 1.44 | 0.283 | 0.205 (inactive)
C=C(C)C1CCC(C(O)C2C=CC3C(=O)N(C)C(=O)C3N2Nc2cc(OC)c(OC)c(OC)c2)CC1 (stereo not given) | 1.23 | 1.24 | 0.573 | 0.723 | 1.31 | 0.425 | 0.444 | 0.677 | 0.504 | -1.07 (inactive)
CCc1cccc(NC(=O)O[C@H]2[C@H](OC(=O)Nc3ccccc3)[C@H](OC(=O)Nc3ccccc3)[C@@H](OC)O[C@@H]2CO)c1 | 1.14 | 1.26 | 1.53 | 0.571 | 1.16 | 0.216 | -1.55 | 0.0478 | 0.751 | 0.234 (inactive)
C=C(COC)/C(=C/C[C@@H](OC(=O)c1ccncc1)c1ccccc1OCCO)c1cc(C(=O)OC)ccc1OC | -1.25 | -0.975 | -0.478 | -1.5 | 0.249 | -0.203 | 2.02 | -0.247 | -1.12 | -2.4 (inactive)
CCOC(=O)C1=CCN(S(=O)(=O)c2ccc(C)cc2)C1c1ccccc1 (stereo not given) | 0.843 | 1.2 | 0.656 | 0.609 | 0.467 | 0.835 | 0.942 | 0.0842 | 0.652 | 1.75 (inactive)
CCOC(=O)C=Cc1ccccc1O | 0.712 | 0.923 | -0.0156 | 0.881 | 0.79 | 0.292 | -1.47 | 0.175 | 0.404 | -0.532 (inactive)
O=C1[C@@]23C=C(Br)[C@H](C[C@@H]2COC3)[C@@]12CO2 | 0.192 | 0.247 | 0.0493 | 0.161 | 0.397 | 0.423 | -0.0605 | 0.414 | 0.0439 | 0.44 (inactive)
